This is a sample that favours compounds with a hit; in the whole collection about 4% have one here.
TRHR PAM – TRH receptor (human) allosteric enhancement. P34981. TRHR cells, fluo-8 calcium fluorescence, EC20 TRH enhancement. enhancement, % at 2 µM. 360,000 compounds, 0.66% hits; in the data active means enhancement above about 30%; further: 0% is about no effect
Target sequence (P34981 whole entry, looked up): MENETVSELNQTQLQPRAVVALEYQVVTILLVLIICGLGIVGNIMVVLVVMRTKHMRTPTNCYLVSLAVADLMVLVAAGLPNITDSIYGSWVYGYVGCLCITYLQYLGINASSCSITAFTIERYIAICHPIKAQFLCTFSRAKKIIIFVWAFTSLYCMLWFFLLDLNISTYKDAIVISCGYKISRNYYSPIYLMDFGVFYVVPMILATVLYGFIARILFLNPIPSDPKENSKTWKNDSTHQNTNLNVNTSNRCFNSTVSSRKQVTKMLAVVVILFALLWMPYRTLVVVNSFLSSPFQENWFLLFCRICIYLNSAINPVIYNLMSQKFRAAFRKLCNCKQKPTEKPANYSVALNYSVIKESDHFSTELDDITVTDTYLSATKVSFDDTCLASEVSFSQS
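TRHR-expressing cells loaded with fluo-8 calcium dye were read kinetically (ex 480/em 530) during compound addition, then stimulated with an EC20 of TRH (10 nM final). Enhancement of the Gq-mediated intracellular calcium response was scored.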
GRP78 ERSR act – induces the endoplasmic reticulum stress response in human glioma cells; AID 602332; 420,000 compounds, 0.02% hits; U87-MG GRP78 promoter luciferase reporter, 16 h; Potency, µM, without a hit: at the top dose activation, hits mostly activators; active means well fitted activation curve with a large enough effect; inconclusive means small, poorly fitted or top-dose-only effect; inactive means no such curve, though single readings can be large or run the other way; further: potency means the concentration at half of the fitted maximal effect; series mostly up to about 76 µM; % of control where 0% means no effect; nearly all actives have a fitted effect of over 35% in size
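Stably transfected U87-MG human glioma cells carrying a GRP78-based luminescent sensor were seeded at 1000 cells/well, pin-dosed with compounds and incubated 16 h. Luciferase reagent was then added, and end-point luminescence was read after 10 min at room temperature.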
D1 potentiator – enhances dopamine response at the human D1 receptor | 360,000 compounds, 0.036% hits | potentiation, % at 10 µM | AID 504651 | HEK293 TREx D1 cells, calcium flux, dopamine EC20 potentiation; in the data active means potentiation above about 30%; further: 0% is about no effect
D1 agonist – human D1 receptor agonism. P21728. 360,000 compounds, 1% hits. activation, % at 2 µM. HEK293 T-REx D1 cells, calcium flux, agonist mode; further: 0% is about no effect
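Tetracycline-induced HEK293 TREx D1 cells, force-coupled to calcium signalling, were dye-loaded with a no-wash calcium kit. Compound was pin-added after a 10 s baseline. Fluorescence was read kinetically at 1 cycle/s for 180 s, with calcium rises flagged as agonism.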
D1 antagonist – human D1 dopamine receptor antagonism | P21728 | activity change, negative = inhibition, % at 10 µM | 360,000 compounds, 3.2% hits | HEK293 TREx D1 cells, calcium flux, dopamine EC80; stronger effect = lower value; in the data active means activity change below about -30%; further: on the % scale 0 is the no-effect control and ±100 the full control effect
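Tetracycline-induced HEK293 Trex D1 cells, force-coupled to calcium, dye-loaded; compounds added and read 180 s, then EC80 dopamine added and calcium flux tracked kinetically another 180 s.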
TRHR ag – agonists of human TRH receptor | 360,000 compounds, 0.18% hits | activation, % at 2 µM | TRHR cells, calcium flux fluo-8, FDSS agonist mode | P34981; further: 0% is about no effect
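Agonist-mode FDSS calcium read (Ex 480/Em 530, 1 s cycles) in 1536-well TRHR cells with fluo-8 dye, after 10-cycle baseline and 23 nL compound addition; TRH at EC20 (10 nM final) added afterwards for the enhancer phase.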
* = called active by the depositor; ? = inconclusive; nt = no result shown; ! = not confirmed by another sample. Unless noted, no stated cut-off is given here; in the data, active means activation above about 30%; inactive means the rest.

SMILES | TRHR PAM | GRP78 ERSR act | D1 potentiator | D1 agonist | D1 antagonist | TRHR ag
COc1cccc(-c2nn(-c3ccc(C)cc3)cc2C(=O)N(C)CC(=O)Nc2cccc(F)c2)c1 | -2 | -3% | nt | 11 | -32* | 0
COc1ccc(Cl)cc1NC(=O)C1Cc2ccccc2CN1S(C)(=O)=O (configuration not stated) | -6 | -4% | 6 | -2 | 28 | -1
COc1cc(C(=O)Oc2cccnc2)cc(OC)c1OC | -3 | -3% | 6 | 2 | -16 | 0
O=[N+]([O-])c1ccc(C(O)C23CN4CN(CN(C4)C2)C3)cc1 (configuration not stated) | 40* | -5% | 1 | 6 | -2 | 0
O=C(COC(=O)c1cnccn1)c1ccc(C2CCCCC2)cc1 | 34* | 0% | 9 | 3 | -6 | -1
CCCNC(=O)c1ccc2c(=O)c(O)c(C)[nH]c2c1 | -1 | -3% | -5 | 4 | -6 | 0
COc1ccc(OC)c(-n2c(=O)c3ccccc3c3ccccc3c2=O)c1 | 13 | 0% | -3 | 2 | 9 | -1
O=S(=O)(Nc1ccccc1F)c1cccc(NC(=S)NCCN2CCOCC2)c1 | nt | -7% | nt | nt | nt | nt
CCC(=O)N1CCc2cc(S(=O)(=O)NCCC(=O)Nc3ccc(OC)c(OC)c3)ccc21 | 1 | -2% | 3 | 2 | -40* | 1
COc1ccc(C(=O)Nc2ccc(-c3cc4ccccc4oc3=O)c(C)c2)cc1OC | 3 | nt | -1 | 1 | 1 | 1
COc1cc(OC)cc(C(=O)Nc2cccc(-c3ccc(N4CCOCC4)nn3)c2)c1 | -5 | 2% | 8 | 0 | 1 | 0
Cc1cc(C)c(NC(=O)CNC(=O)COC(=O)Cc2cccs2)c(C)c1 | -5 | -5% | 4 | 2 | 7 | 0
COc1cccc(/C=C2\Sc3ccc(C(=O)NCc4cccnc4)cc3N(C)C2=O)c1 | 0 | -4% | -8 | 3 | -17 | -1
O=C(COC(=O)C1CCCN1C(=O)c1cccs1)c1ccccc1 (configuration not stated) | 0 | 0% | -2 | 1 | -27 | 0
Fc1ccccc1CSc1nnc(-c2ccccc2)o1 | 2 | 8% | 12 | 4 | -7 | 0
COc1ccc(Cl)cc1-c1cc(C(=O)NC2CCCCC2)[nH]n1 | nt | 2% | nt | nt | nt | nt
CSCCC(NC(=O)c1ccccc1Cl)C(=O)N(C)CC(=O)Nc1ccc(N2CCOCC2)cc1 (configuration not stated) | 14 | -3% | -4 | 1 | 2 | 0
CCOc1ccc(NC(=O)N2CC=C(c3c[nH]c4ccccc34)CC2)cc1 | 4 | -3% | -3 | 6 | -35* | 0
CCCN(CCC)CC(O)Cn1c2ccccc2c2ccccc21 (configuration not stated) | -11 | -2% | -4 | 31* | 1 | 1
Oc1ccc(C[C@@H]2CNC(=S)N2CCc2cc(C(F)(F)F)cc(C(F)(F)F)c2)cc1 | -4 | -1% | -8 | 21 | -17 | -1
COc1ccc(/C=C/C(=O)Nc2cccc(C(C)=O)c2)cc1 | 5 | 2% | -4 | 4 | -40* | 0
CCCCn1nnnc1SCC(=O)c1ccc(C)c(C)c1 | 5 | -2% | -1 | 5 | -3 | -1
CC(=O)Oc1ccccc1-n1c(C)nc(=O)c(-c2ccccc2)c1C | -4 | 13% | -6 | 1 | -39* | 0
Cc1cc(C)nc(NC(=O)CCC2CCCC2)c1 | -2 | -2% | -1 | 2 | 6 | 0
CC(=O)Nc1cccc(C(=O)/C=C/c2ccc(/C=C/C(=O)c3cccc(NC(C)=O)c3)cc2)c1 | -3 | nt | -7 | 1 | -8 | 1
SMILES | TRHR PAM | GRP78 ERSR act | D1 potentiator | D1 agonist | D1 antagonist | TRHR ag
Cc1ccc([N+](=O)[O-])c(OCCN2CCc3ccccc3C2)c1 | -4 | 4% | -22 | 2 | -52* | 0
C=C(C)C1CC=C(C)/C(=N/NC(=O)c2cccc([N+](=O)[O-])c2)C1 (configuration not stated) | 37* | 3% | 8 | -1 | 9 | -1
Cc1ccc(CNC(=O)/C=C/c2c(Cl)cccc2Cl)cc1 | 1 | -5% | -2 | 6 | -36* | 1
Cc1cccc(Oc2ncccc2[N+](=O)[O-])c1C | nt | -4% | nt | nt | nt | nt
CCOC(=O)C(=O)Nc1ccc(OCc2ccccc2)cc1 | -5 | -8% | -7 | 6 | -13 | -1
Cc1ccc(C)c(CSC2=NC(C)(C)Nc3ccccc32)c1 | 6 | nt | -10 | 0 | -83* | 0
O=C(COc1ccc2c(-c3ccccc3)cc(=O)oc2c1)NCc1ccccn1 | -6 | -2% | 1 | 4 | -9 | 1
CN1CCN(Cc2c(O)ccc3occ(C(=O)c4ccccc4)c23)CC1 | 28 | 1% | -11 | 15 | -77* | 0
Cc1cccc(-c2nnc(-c3ccc4ccccc4c3)o2)c1 | nt | -4% | nt | nt | nt | nt
O=C(Nc1cccnc1)C1CCN(S(=O)(=O)c2cccs2)CC1 | -3 | -6% | -6 | 1 | -32* | 0
COc1ccc(/C(C)=N/NC2=NCCN2)cc1Cl | 6 | -2% | -9 | 2 | -93* | 2
O=C(NC1CCCc2c1cnn2-c1ccc(F)cc1F)c1csnn1 (configuration not stated) | -4 | -2% | -2 | 2 | -31* | -1
CC1CN(S(=O)(=O)c2ccccc2)CC(C)O1 (configuration not stated) | -6 | -3% | 1 | 2 | -35* | 0
O=C(Cn1nc(C(=O)O)c2ccccc2c1=O)Nc1cc(Cl)ccc1-n1cncn1 | 37* | -4% | -7 | 0 | -26 | -1
CCC1(c2ccccc2)NC(=O)N(CC(=O)Nc2cc(S(=O)(=O)N3CCCCC3)ccc2N(C)C)C1=O (configuration not stated) | 1 | -2% | -3 | 5 | -20 | 0
COc1ccc(C(=O)Nn2c(C)nnc2-n2nc(C)cc2C)cc1OC | -2 | -2% | 3 | -2 | -31* | 0
COc1cc(CNCCCN2CCOCC2)cc(Br)c1OCc1ccc(Cl)cc1 | -1 | -10% | -7 | 72* | nt | 6
NS(=O)(=O)c1ccc(CCNC(=O)CCCNC(=O)c2ccc(Cl)cc2)cc1 | 4 | -1% | 1 | 0 | -33* | 0

Bioassay records deposited in PubChem by National Center for Advancing Translational Sciences (NCATS).
